High-throughput results: PubChem, National Center for Advancing Translational Sciences (NCATS)
In the library only some 2.1% were active in any assay of this set; here they are far more common.
aSyn rescue: inhibitors of alpha-synuclein toxicity in yeast. hit rate 0.14% among 370,000. Yeast expressing alpha-synuclein, growth rescue, BacTiter-Glo, 24 h. Potency, µM (series often up to 46.1 µM), inactives show at the top dose growth rescue (activation), most hits filed as activators; further: % of control where 0% means no effect; nearly all actives have a fitted effect of over 65% in size
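Galactose-induced alpha-syn yeast (OD600=0.02, raffinose-pregrown) + pinned cpd, 24 hr, 30 deg C; growth by BacTiter-Glo luminescence. Growth restoration scores as activation.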
FUS suppressor: FUS proteinopathy suppression in yeast | S. cerevisiae FUS-expressing, growth rescue, OD600, 24 h | Potency, µM (titrated, usually from 76.6 µM), hits mostly activators | hit rate 0.24% among 390,000 | AID 1347120;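 further: plate controls were DMSO vehicle for no effect and reference control for full effect; nearly all actives have a fitted effect of over 55% in size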
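Absorbance at 600 nm, taken 24hr after compound addition, measured rescue of FUS-yeast growth at 30C. Induction used 2% galactose with seeding at OD 0.005. Controls: CP55940 from 92uM final, DMSO only.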
TDP-43 yeast inh: TDP-43 toxicity inhibition in yeast; hit rate 1.8% among 410,000; Potency, µM (series often up to 46.1 µM), for inactives: at the highest dose growth rescue (activation), actives largely listed as activators; AID 652104; TDP-43 expressing yeast growth rescue, BacTiter-Glo, 24 h; further: % of control where 0% means no effect; nearly all actives have a fitted effect of over 50% in size
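Yeast cells expressing TDP-43 under galactose induction are exposed to compounds for 24 hr at 30 deg C. BacTiter-Glo luminescence measures growth, so protective compounds score as activators.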
Abeta rescue: compounds reversing amyloid beta toxicity in yeast. hit rate 0.063% among 410,000. AID 1347071. yeast expressing A-beta42, growth rescue, OD600, 48 h; response scale: 0% DMSO, 100% iron-clioquinol control. Potency, µM (series often up to 46.1 µM), actives largely listed as activators; further: nearly all actives have a fitted effect of over 55% in size
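Growth rescue measured by 600 nm absorbance after 48 h yeast culture at 30 C with compound. Values normalized between DMSO and an equimolar ferric chloride plus clioquinol control.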
An asterisk follows results filed as active; i = inactive; u = inconclusive; x = no result shown; [ ] = dose if it differs, or a comment. The call rests on the fitted dose curve; in most records, active means well fitted curve in the direction sought with a large enough effect; inconclusive means small, poorly fitted or top-dose-only effect, or another doubt; inactive means no such curve, though single readings can be large; an effect the other way counts as inactive or inconclusive. Potency means the concentration at half of the fitted maximal effect.

SMILES	aSyn rescue	FUS suppressor	TDP-43 yeast inh	Abeta rescue
N#CCC[C@H]1CC[C@]2(CCCN(C(=O)C3CCCCC3)C2)O1	x	i	x	x
O=C(C1CCCO1)N1CCN(C2=Nc3ccccc3Sc3ccccc32)CC1 (stereo not drawn)	x	i	x	x
Brc1ccc(CSc2nnc(-c3cnccn3)n2Cc2ccco2)cc1	8%	x	35µM*	i
CCOC(=O)CC(NS(=O)(=O)c1ccc2[nH]c3c(c2c1)CCCC3)c1ccccc1Cl (stereo not drawn)	16µM*	u	20µM*	i
CCOC(=O)CSc1nnc(CNc2ccc(Cl)cc2)n1-c1ccccc1	27%	i	u	i
CCCCN1C(=O)C2(OCCCO2)c2cccc(C)c21	6%	i	20µM*	i
Cc1nn(-c2ccccc2)c(OC(=O)c2cccs2)c1S(=O)(=O)c1ccc([N+](=O)[O-])cc1	-2%	40µM*	-31%	i
Cc1ccc(NC(=O)Cn2nnc(-c3ccncc3)n2)cc1C	x	i	x	x
CCCCn1cc2c(c1-c1ccccc1Br)c(=O)n(C)c(=O)n2C	x	i	0%	i
Cc1cc(-c2csc(Nc3ccccn3)n2)ccc1F	-25%	i	4µM*	u
COc1ccc(CNc2ccc(C)cc2)cc1Br	1%	i	18µM*	i
Cc1cccc(C)c1NC(=O)c1ccc(-c2cc(F)ccc2F)o1	-1%	i	11µM*	i
O=S(=O)(Oc1ccc(C(=S)N2CCOCC2)cc1)c1ccc(Cl)cc1	3%	i	18µM*	i
Cc1cccc(-n2ncc3c(Nc4ccc(Oc5ccc(Cl)cc5)cc4)ncnc32)c1	x	i	0%	i
Cn1ccsc1=NC(=O)c1ccc(Cl)cc1	-6%	i	11µM*	i
COc1ccc(S[C@]2(C(=O)N3CCCC3)CC(=O)N(P(=O)(OC)OC)[C@@H]2c2ccc(OC)cc2)cc1	x	i	x	x
Cc1cc(SCC(=O)NC(=O)c2cccn2C)nc2ccccc12	1%	i	20µM*	u
CCc1cccc(Nc2ncnc3onc(-c4ccc(F)cc4)c23)c1	x	i	u	i
COc1cc(NC(=O)c2cc(-c3cc(F)ccc3OC(C)C)n[nH]2)cc(OC)c1OC	6%	i	0%	i
CCCCCN1CCCCC(NC(=O)c2ccc(F)c(F)c2)C1=O (stereo not drawn)	x	i	x	x
Cc1nc(SCC(=O)N(C)Cc2ccco2)c2c(C)c(C)sc2n1	4%	i	22µM*	i
O=S1(=O)C=CCN1Cc1cn(Cc2ccc(C(F)(F)F)cc2)nn1	x	i	x	x
O=C(Nc1c(Cl)cc([N+](=O)[O-])cc1Cl)c1cc(Cl)ccc1O	-15%	x	x	x
COc1ccc(CCNC(=O)c2ccc3c(c2)N(Cc2ccccc2F)C(=O)c2ccccc2S3(=O)=O)cc1OC	x	20µM*	-19%	i
C=Cc1ccc(Cn2c(C)c(C(=O)NCc3ccc4c(c3)OCO4)sc2=O)cc1	8%	i	22µM*	u
SMILES	aSyn rescue	FUS suppressor	TDP-43 yeast inh	Abeta rescue
O=C(CSc1nc2ccccc2[nH]1)NN=Cc1c(F)cccc1Cl	x	i	x	x
O=C(Nc1ccc(N2CCOCC2)cc1Cl)C1CCN(C(=O)OCc2ccccc2)CC1	0%	i	0%	10µM*
c1coc(CNc2ncnc3sc4c(c23)CCCCC4)c1	0%	i	13µM*	i
Cn1c(=O)c2c(SCC(=O)N3CCCc4ccccc43)nc(CC(C)(C)C)nc2n(C)c1=O	0%	i	21%	i
O=S(=O)(NCc1c(Cl)cccc1Oc1ccccc1)c1ccc(F)cc1	5%	i	18µM*	i
Cc1cc(C(=O)N2CCN(Cc3ccccc3)CC2)ccc1[N+](=O)[O-]	2%	i	12%	i
CC(C)OCCCN(Cc1ccco1)C(=O)c1cc2c(s1)-c1ccccc1OC2	14%	u	u	i
C#CCOCCOCCOCCNc1nc(N2CCN(C(=O)CCCCCCCCCCNC(=O)[C@H]([C@@H](C)CC)n3cc(CCCCN=C(N)N)nn3)CC2)nc(N2CCN(C(=O)CCCCCCCCCCNC(=O)[C@@H]([C@H](C)O)n3cc(C)nn3)CC2)n1	-61%	u	1%	i
CS(=O)(=O)c1ccc(OC[C@@H](O)CN2CCC(C(O)(c3ccccc3)c3ccccc3)CC2)cc1	x	i	x	x
Cc1ccc(CS(=O)(=O)c2cn(CC(=O)N(C)c3ccccc3)c3ccccc23)cc1	x	32µM*	4%	i
O=c1oc2ccc(Br)cc2cc1-c1nc2ccccc2o1	0%	i	-13%	i
C[C@H]1[C@@H](OC(=O)Nc2ccccc2Cl)CC[C@@]23CCCN2C(=O)CCC[C@@H]13	x	i	x	x
Cc1ccc(N2CN(CCc3ccccc3)CNC2=S)cc1	0%	i	19%	11µM*
CC(C)(C)N(NC(=O)NCCCl)C(=O)c1ccccc1Cl	x	i	x	x
O=C(N[C@H]1C/C=C\C[C@@H](CC(=O)N(CCO)Cc2ccccc2)C(=O)N[C@H](Cc2c[nH]c3ccccc23)COC1=O)OCC1c2ccccc2-c2ccccc21	-4%	20µM*	24%	i
COc1cccc(-n2ccnc2SCC(=O)Nc2cccc3ccccc23)c1	x	u	16µM*	i
CC(=O)C(=Cc1cn(-c2ccccc2)nc1-c1ccccc1)C(C)=O	4%	i	14µM*	i
O=C(O)CC1(CC(=O)Nc2ccc3sccc3c2)CCCCC1	-15%	i	7.9µM*	i
O=C(O)c1ccccc1NC(=O)N1c2ccccc2Sc2ccccc21	x	i	20µM*	i
CC1(C)CCC(c2ccc(Cl)cc2)=C(CN2CCN(c3ccc(C(=O)NS(=O)(=O)c4ccc(N[C@H](CCN5CCOCC5)CSc5ccccc5)c(S(=O)(=O)C(F)(F)F)c4)cc3)CC2)C1	-6%	x	x	x
Cc1oc2c(c1C(=O)NCc1ccccc1)CCCC2	11%	i	11%	i
COc1ccc(N2CCN(C(=O)c3cn(C)c(=O)c4c3c3ccccc3n4C)CC2)cc1	9%	i	-24%	i
COC(=O)[C@]12C[C@H](CC(=O)NCCCN3CCCC3=O)C(=O)N(CCc3ccc(OC)c(OC)c3)C1=C[C@H](C(C)C)O[C@@H]2C1CC1	x	i	x	x
O=C(NCC1CCCO1)C(c1cccs1)N(Cc1cccs1)C(=O)c1ccc(-c2ccccc2)[nH]1 (stereo not drawn)	-4%	35µM*	9%	i
CN1/C(=C/C(=S)NC(=O)C2(C)CC2(Cl)Cl)C(C)(C)c2ccccc21 (stereo not drawn)	-7%	u	-11%[1.82 µM]	10µM*
SMILES	aSyn rescue	FUS suppressor	TDP-43 yeast inh	Abeta rescue
C=CCCC(=O)N[C@H]1CC[C@@]23CCCN2C(=O)CCC[C@H]3[C@H]1C	x	i	x	x
CCn1c(=O)c(-c2cc(=O)[nH][nH]2)c(O)c2ccccc21	-1%	32µM*	-4%	i
CCCc1nnc(NC(=O)Cn2c(=O)oc3cc(Br)ccc32)s1	-13%	i	-14%	i
O=C(NCCOc1ccccc1Cl)C(=O)c1c[nH]c2ccccc12	1%	i	11µM*	i
CCCn1nc(C(=O)Nc2nc(-c3ccccn3)cs2)c2ccccc2c1=O	-6%[1.84 µM]	i	u	10µM*
Cc1cccc2cc3c(N)c(C#N)sc3nc12	u	i	3.2µM*	i
COc1ccc(NC(=O)C2Cc3c(-c4ccncc4)ccnc3O2)cc1OC (stereo not drawn)	2%	i	23%	i
O=S(=O)(c1ccc2c(c1)OCCO2)N1CCN(c2nc(-c3ccccc3)nc3ccccc23)CC1	-2%	x	x	x
Cc1cc(C)c2nc(NNC(=O)c3ccc(S(=O)(=O)N4CCCCC4)cc3)sc2c1	-1%	u	6.3µM*	i
ClCc1nc2ccccc2c2ccccc12	-1%	i	14µM*	i
Fc1cccc(NC(=S)N2CCc3ccccc32)c1	1%	i	14µM*	u
